This is an account of results in PubChem BioAssay (NCI).

Among the test systems are RPMI-8226 leukemia; OVCAR-8 ovarian; OVCAR-5 ovarian; OVCAR-4 ovarian; SK-OV-3 ovarian; IGROV1 ovarian; OVCAR-3 ovarian; HS 578T breast; NCI/ADR-RES ovarian; T-47D breast; MDA-MB-435 melanoma; SW-620 colon; MCF7 breast; HCT-116 colon; HCC-2998 colon; KM12 colon; BT-549 breast.
Holding throughout (test): NCI-60 one-dose screen, 48 h (100 = growth as untreated, 0 = no growth, -100 = all killed)
What all share (details): 10 µM unless noted

This is part of a sample that, as a whole, favours compounds with a hit. Of some 83,000 tested, about 20% had one in any assay.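 96-well plates, one dose, 48 hours. Percent growth reported; active if below 10.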 A number with no mark means an inactive call. Activity calls are given as the source filed them.

Consider `NC(CSC(c1ccccc1)(c1ccccc1)c1ccc2c(c1)OCO2)C(=O)O` (stereo not drawn), for which the growth in the assay with RPMI-8226 leukemia was -7.99% (active); with OVCAR-8 ovarian, 19.4%; with OVCAR-5 ovarian it was 41%; in the assay with OVCAR-4 ovarian, 70.7%; in the assay with SK-OV-3 ovarian, 15.2%; with IGROV1 ovarian, 42.2%. In addition, the growth was 3.46% (active) in the assay with OVCAR-3 ovarian; 15.7% in the assay with HS 578T breast; 53.9% with NCI/ADR-RES ovarian; 30.2% in the assay with T-47D breast; -58% (active) in the assay on MDA-MB-435 melanoma; 12.9% with SW-620 colon. The growth in the assay on MCF7 breast was 10.3%; in the assay on HCT-116 colon, 7.34% (active); in the assay with HCC-2998 colon it was 9.26% (active); in the assay with KM12 colon, 13.1%.
For the molecule `Cc1ccc(C(=O)c2ccc(CC(=O)N/N=C/c3ccc(O)cc3O)n2C)cc1`, the growth was 48.4% in the assay on RPMI-8226 leukemia; 48.4% in the assay with OVCAR-8 ovarian; 63.4% in the assay with OVCAR-5 ovarian; 20.7% in the assay with OVCAR-4 ovarian; 45.1% in the assay with SK-OV-3 ovarian; 41.7% with IGROV1 ovarian. The growth was 37.2% in the assay on OVCAR-3 ovarian; 74.9% in the assay with HS 578T breast; 34.6% with NCI/ADR-RES ovarian; 50.2% with T-47D breast; 50.8% with BT-549 breast; 63.1% in the assay with MDA-MB-435 melanoma. Besides, the growth in the assay on MCF7 breast was 39.2%; in the assay with HCT-116 colon it was 34.9%; in the assay on HCC-2998 colon, 59.6%; in the assay on KM12 colon, 36.1%.
For `CCOC(=O)c1c(-c2ccccc2)n2c(=O)cc(C)c3c(O)c(O)cc1c32`, the growth with RPMI-8226 leukemia was 36.5%; in the assay with OVCAR-8 ovarian, 29.1%; in the assay with OVCAR-5 ovarian, 70.1%; with OVCAR-4 ovarian, 15.4%; with SK-OV-3 ovarian, 76.3%; with IGROV1 ovarian, 61.2%. Also, the growth was 0.992% (active) with OVCAR-3 ovarian; 87.7% with HS 578T breast; 15.3% in the assay on NCI/ADR-RES ovarian; 55% with T-47D breast; 89.8% in the assay with BT-549 breast; 79.7% in the assay on MDA-MB-435 melanoma. For the same molecule, the growth in the assay with SW-620 colon is 55.4%; with MCF7 breast, 29.9%; with HCT-116 colon it was 24.5%; in the assay with HCC-2998 colon, 61.3%; with KM12 colon it was 64.3%.
As to `c1ccc(CCc2ccccc2-c2cc(-c3ccccc3)on2)cc1`, the growth with RPMI-8226 leukemia was 83.5%; in the assay on OVCAR-8 ovarian, 103%; in the assay with OVCAR-5 ovarian, 89.9%; in the assay with OVCAR-4 ovarian, 77.2%; in the assay with IGROV1 ovarian it was 66.4%; in the assay on OVCAR-3 ovarian it was 96%. The growth in the assay with HS 578T breast was 89.4%; in the assay with NCI/ADR-RES ovarian it was 98.3%; in the assay on T-47D breast it was 55.4%; in the assay on BT-549 breast, 102%; in the assay on MDA-MB-435 melanoma, 105%; in the assay with SW-620 colon it was 91%. Besides, the growth was 74.7% in the assay on MCF7 breast, 59.8% in the assay with HCT-116 colon, 90.4% in the assay with HCC-2998 colon and 87.5% in the assay on KM12 colon.
Consider `Cc1c2cc[nH]c(=O)c2c(C)c2c1[nH]c1ccc(OC(=O)c3ccccc3)cc12`, for which the growth in the assay on RPMI-8226 leukemia was 40.2%; in the assay on OVCAR-8 ovarian, 28.4%; in the assay on OVCAR-5 ovarian, 53.1%; in the assay on OVCAR-4 ovarian it was 62.5%; with SK-OV-3 ovarian it was 8.11% (active); with IGROV1 ovarian it was 30.6%. For the same molecule, the growth in the assay on OVCAR-3 ovarian was 44.3%; with HS 578T breast it was 19.3%; with NCI/ADR-RES ovarian, 27.7%; in the assay with T-47D breast, 10.3%; in the assay on BT-549 breast, 40.8%; in the assay with MDA-MB-435 melanoma it was 28%. The growth with SW-620 colon was 28%; with MCF7 breast, 20.3%; in the assay on HCT-116 colon it was 22.7%; in the assay on HCC-2998 colon it was 57.7%; in the assay with KM12 colon it was 39%.
Regarding `CCCCCCNc1nc(NCCCCCC)c2[nH]c(NCCCCCC)nc2n1`, the growth in the assay on RPMI-8226 leukemia is -29.4% (active); with OVCAR-8 ovarian, 57.3%; with OVCAR-5 ovarian, -7.94% (active); in the assay on OVCAR-4 ovarian, -16% (active); with SK-OV-3 ovarian, 102%; in the assay on IGROV1 ovarian it was 68.8%. For the same molecule, the growth is 26.5% in the assay on OVCAR-3 ovarian; 55.7% in the assay with HS 578T breast; 90.3% with NCI/ADR-RES ovarian; 33.3% in the assay with T-47D breast; 71.6% in the assay with BT-549 breast; 67.5% with MDA-MB-435 melanoma. Further, the growth with SW-620 colon was 16.3%; in the assay with MCF7 breast, 20.9%; in the assay on HCT-116 colon it was -35% (active); in the assay on HCC-2998 colon, 46.6%; in the assay on KM12 colon, 50.8%.
With `O=C(N/N=C/c1ccc(Cl)cc1Cl)c1ccc2nc(-c3ccc(Cl)cc3)[nH]c2c1`, the growth is 2.83% (active) in the assay with RPMI-8226 leukemia; 14.2% in the assay on OVCAR-8 ovarian; -17.9% (active) with OVCAR-4 ovarian; -27.4% (active) with IGROV1 ovarian; -52.9% (active) with OVCAR-3 ovarian; 33% in the assay on HS 578T breast. In addition, the growth is 41.2% in the assay on NCI/ADR-RES ovarian; -13.1% (active) in the assay on T-47D breast; 113% in the assay on BT-549 breast; 38.8% in the assay with MDA-MB-435 melanoma; -28.3% (active) in the assay on SW-620 colon; -20% (active) with MCF7 breast. Also, the growth in the assay with HCT-116 colon is -1.88% (active); with HCC-2998 colon, 3.69% (active); in the assay on KM12 colon, -29.1% (active).
`O=C(CCC(=O)c1nc2ncccc2[nH]1)NN1C(=O)CSC1c1ccc(Cl)cc1` (stereo not drawn): the growth in the assay on RPMI-8226 leukemia was 87.1%; in the assay with OVCAR-8 ovarian, 101%; with OVCAR-5 ovarian, 106%; in the assay on OVCAR-4 ovarian, 94.1%; in the assay with SK-OV-3 ovarian, 100%; in the assay with IGROV1 ovarian, 86.7%. The growth with OVCAR-3 ovarian is 98.7%; with HS 578T breast, 101%; in the assay on NCI/ADR-RES ovarian, 100%; with T-47D breast it was 90.7%; in the assay on BT-549 breast it was 120%; in the assay on MDA-MB-435 melanoma, 99.7%. In addition, the growth is 81.4% in the assay with SW-620 colon; 87% in the assay with MCF7 breast; 86% in the assay on HCT-116 colon; 112% in the assay with HCC-2998 colon; 94.7% in the assay on KM12 colon.
With `COC(c1ccc2ccccc2c1)C(C)C(F)F` (stereo not drawn), the growth in the assay on RPMI-8226 leukemia is 98.8%; in the assay on OVCAR-8 ovarian, 99.4%; in the assay with OVCAR-5 ovarian it was 95.5%; in the assay on OVCAR-4 ovarian it was 109%; in the assay on SK-OV-3 ovarian it was 87.5%; with IGROV1 ovarian, 100%. For the same molecule, the growth is 114% in the assay on OVCAR-3 ovarian; 116% in the assay with HS 578T breast; 107% in the assay on NCI/ADR-RES ovarian; 90% in the assay with T-47D breast; 95% in the assay with BT-549 breast; 96% in the assay on MDA-MB-435 melanoma. Besides, the growth in the assay on SW-620 colon was 106%; in the assay with MCF7 breast, 109%; with HCT-116 colon it was 87.7%; in the assay on HCC-2998 colon, 114%; in the assay on KM12 colon, 107%.
